# Assay results published in ChEMBL document CHEMBL3988442, “University of Dundee, Small-Polar-MMV Screening Library” (2021).
# The whole screen tested about 69,000 compounds, of which about 1,000 (1.4%) showed an effect of 50% or more. Shown is part of a subset that was picked to be rich in strong results.
# Test system: Leishmania donovani
# Experiment: Leishmania intramacrophage assay
# Type: functional, organism-based
# Parameters: scale not given: in the data most compounds retested in dose-response had high values
structure (smiles),measurement,setting,value
Nc1cc2c(nn1)CCN(C(=O)CC1CCCCC1)C2,Percent Effect,30 µM,25.14%
CCOC(=O)C1(Cc2cccc(OC)c2)CCCN(Cc2ncc[nH]2)C1 (stereo unspecified),Percent Effect,"30.3 µM, […]",-0.9604%
CCOC(=O)C1(CCOC)CCCN(Cc2nccn2CC)C1 (stereo unspecified),Percent Effect,"30.3 µM, […]",-5.772%
CCOC(=O)C1(Cc2ccccc2)CCCN(Cc2nccn2CC)C1 (stereo unspecified),Percent Effect,"30.3 µM, […]",51.2%
CN(C)C(=O)CNC(=O)c1ccc(Cl)cc1F,Percent Effect,"30 µM, 30.03 µM",-10.55%
Br.O=C(CN(C1=NCCCC1)c1ccccc1)c1ccccc1,Percent Effect,"30 µM, 30.03 µM",-5.499%
Br.Cc1ccc(N(CC(=O)c2ccc(Br)cc2)C2=NCCCCC2)cc1,Percent Effect,"30 µM, 30.03 µM",57.51%
COc1ccc(CN(Cc2c[nH]cn2)CC2CCCO2)c(OC)c1.O=C(O)CC(O)(CC(=O)O)C(=O)O (stereo unspecified),Percent Effect,"30.3 µM, […]",20.29%
Cc1noc(C)c1CN1CCc2ncnc(-c3cccnc3)c2CC1.O=C(O)C(F)(F)F.O=C(O)C(F)(F)F,Percent Effect,"30.3 µM, […]",26.97%
Cc1cc2c(N3CCC(N(C)Cc4cnn(C)c4)CC3)ncnc2s1,Percent Effect,"30.3 µM, […]",31.66%
Cc1cc2c(N3CCC(N(C)CCc4cnn(C)c4)CC3)ncnc2s1,Percent Effect,"30.3 µM, […]",2.228%
Cc1sc2ncnc(N3CCC(N(C)Cc4cnn(C)c4)CC3)c2c1C,Percent Effect,"30.3 µM, […]",50.06%
Cc1oc(C)c(C(=O)Nc2ccccn2)c1C,Percent Effect,"30.3 µM, […]",0.1995%
Cc1cc(N2CCc3c(ncn3C)C2)n2nc(C(F)(F)F)nc2n1,Percent Effect,"30.3 µM, […]",17.99%
CC1(c2ccccc2)CCCN(Cc2cncn2C2CC2)C1 (stereo unspecified),Percent Effect,"30.3 µM, […]",33.62%
CC1(c2ccccc2)CCCN(Cc2cncn2C2CCCC2)C1 (stereo unspecified),Percent Effect,"30.3 µM, […]",95.34%
COCCn1cncc1CN1CCCC(C)(c2ccccc2)C1 (stereo unspecified),Percent Effect,"30.3 µM, […]",-2.364%
Cc1ccc(C2(CN(C)Cc3snnc3C)CCNCC2)nc1,Percent Effect,"30.3 µM, […]",37.33%
Cc1ccc(C2(CN(C)Cc3c(C)nn(C)c3C)CCNCC2)nc1,Percent Effect,"30.3 µM, […]",37.1%
Cc1ccc(C2(CN(C)Cc3sccc3C)CCNCC2)nc1,Percent Effect,"30.3 µM, […]",56.47%
Cc1cccc(-c2noc(CN3CCCC(Cn4cncn4)C3)n2)c1 (stereo unspecified),Percent Effect,"30 µM, 30.03 µM",23.08%
CC(C)c1cncnc1N1CC[C@H](N2CCOCC2)[C@H](CCCO)C1,Percent Effect,"30.3 µM, […]",26.26%
CCCC(=O)Nc1cc2c(cc1OC)NC(=O)CC2c1ccc(CC)o1 (stereo unspecified),Percent Effect,"30.3 µM, […]",77.7%
CCc1ccc(C2CC(=O)Nc3cc(OC)c(NS(C)(=O)=O)cc32)o1 (stereo unspecified),Percent Effect,"30.3 µM, […]",-14.18%
CCc1ccc(C2CC(=O)Nc3cc(NS(C)(=O)=O)ccc32)o1 (stereo unspecified),Percent Effect,"30.3 µM, […]",14.16%
Cc1cc(CN2CCN(Cc3cc(C#N)ccc3F)CC2)no1,Percent Effect,"30.3 µM, […]",28.56%
Cc1ccnc(OC[C@@]23CCO[C@@H]2CCN(c2ncc(F)cn2)C3)n1.O=C(O)C(F)(F)F,Percent Effect,"30.3 µM, […]",22.41%
CC(CN1CCCC1=O)NC(=O)c1cc(Cl)c2c(c1)OCO2 (stereo unspecified),Percent Effect,"30.3 µM, […]",-42.28%
O=C(N[C@@H]1CCNC[C@H]1O)c1ccc(F)c(Cl)c1,Percent Effect,"30 µM, 30.03 µM",13.21%
O=C(N[C@@H]1CCNC[C@H]1O)c1ccc(-c2ccc(F)cc2)cc1,Percent Effect,"30.3 µM, […]",72.82%
O=C(N[C@@H]1CCNC[C@H]1O)c1ccc(F)c(F)c1,Percent Effect,"30.3 µM, […]",-28.62%
Cc1nc(CN2CCOC(Cn3cccn3)C2)nc2ccccc12 (stereo unspecified),Percent Effect,30 µM,18.44%
Cc1nn(C)c2nc(N3CCN(Cc4nccn4C)CC3)sc12,Percent Effect,"30.3 µM, […]",15.9%
Cc1ccc(N2CCC(C(O)Cc3ccccc3)CC2)nn1 (stereo unspecified),Percent Effect,"30.3 µM, […]",17.05%
Cc1nn(C)c2nc(N3CCC(C(O)Cc4ccccc4)CC3)sc12 (stereo unspecified),Percent Effect,"30.3 µM, […]",58.21%
Cc1nn(C)c2nc(N3CCC(C(O)c4nccn4C)CC3)sc12 (stereo unspecified),Percent Effect,"30.3 µM, […]",-0.9674%
Cc1nc(N)sc1C(=O)N1CCC(C(O)Cc2ccccc2)CC1 (stereo unspecified),Percent Effect,"30.3 µM, […]",8.209%
Cc1nn(C)c2nc(N3CCC(C(O)c4ccccn4)CC3)sc12 (stereo unspecified),Percent Effect,"30.3 µM, […]",50.06%
CN(C)C[C@@H]1CN(C(=O)Cc2ccc3ccccc3c2)C[C@@H]1CO,Percent Effect,"30.3 µM, […]",-3.237%
CC(C)N1CC2(CCC1=O)CCN(C(=O)c1cc(F)ccc1Cl)CC2,Percent Effect,"30.3 µM, […]",18%
COc1ccc(CCNC(=O)CN2CCOCS2(=O)=O)cc1,Percent Effect,"30.3 µM, […]",0.9024%
CCc1noc(C2CCCCN2C(=O)c2ccccc2)n1 (stereo unspecified),Percent Effect,"30.3 µM, […]",-11.89%
CCc1noc(C2CCCCN2C(=O)c2cccnc2)n1 (stereo unspecified),Percent Effect,"30.3 µM, […]",-10.93%
CCc1noc(C2CCCCN2C(=O)c2ccc3c(c2)OCO3)n1 (stereo unspecified),Percent Effect,"30.3 µM, […]",61.74%
O=C1C(CS(=O)(=O)Nc2ccc(Br)cc2)=NC(=O)n2cccc21,Percent Effect,"30.3 µM, […]",-27.67%
CCc1noc(CN(CC)C(=O)c2ccc3ncsc3c2)n1,Percent Effect,"30.3 µM, […]",-21.19%
CN(Cc1n[nH]c(=O)n1CCc1ccccc1F)S(C)(=O)=O,Percent Effect,"30.3 µM, […]",22.43%
COc1cccc2c1OCC(C(=O)N1CCN(CCS(C)(=O)=O)CC1)C2 (stereo unspecified),Percent Effect,"30.3 µM, […]",2.664%
Cc1ccc(CN2CCC3(CCCN(Cc4ccc(F)c(F)c4)C3)C2)o1 (stereo unspecified),Percent Effect,"30.3 µM, […]",-12.81%
Fc1ccc(CN2CCCC3(CCN(Cc4ncc[nH]4)C3)C2)cc1F (stereo unspecified),Percent Effect,"30.3 µM, […]",24.4%
Cc1c[nH]c(CN2CCC3(CCCN(Cc4ccc(F)c(F)c4)C3)C2)n1 (stereo unspecified),Percent Effect,"30.3 µM, […]",53.74%
